This is an account of results in PubChem BioAssay.

Test [1] addresses PEG-3 (UniProt Q6IN02). Briefly: Peg3 promoter luciferase inhibitors, potency, dose response, cell-based, HeLa, CREF/GAPDH counter-screen panel (AID 624167). Conditions: CREF/GAPDH counter-screens; HeLa PEG-Prom luciferase reporter, overnight, run 1, dose range 1, at 100 µM (top of the series) unless noted. On the technique in general: A counterscreen serves to expose hits that act by an unwanted route or on another target.

The target in test [2] is PEG-3 (UniProt Q6IN02). The test is described as above. Conditions: CREF/GAPDH counter-screens; HeLa PEG-Prom luciferase reporter, overnight, run 2, dose range 1, at 100 µM (top of the series) unless noted.
Sequence of PEG-3 (Q6IN02 whole entry, looked up): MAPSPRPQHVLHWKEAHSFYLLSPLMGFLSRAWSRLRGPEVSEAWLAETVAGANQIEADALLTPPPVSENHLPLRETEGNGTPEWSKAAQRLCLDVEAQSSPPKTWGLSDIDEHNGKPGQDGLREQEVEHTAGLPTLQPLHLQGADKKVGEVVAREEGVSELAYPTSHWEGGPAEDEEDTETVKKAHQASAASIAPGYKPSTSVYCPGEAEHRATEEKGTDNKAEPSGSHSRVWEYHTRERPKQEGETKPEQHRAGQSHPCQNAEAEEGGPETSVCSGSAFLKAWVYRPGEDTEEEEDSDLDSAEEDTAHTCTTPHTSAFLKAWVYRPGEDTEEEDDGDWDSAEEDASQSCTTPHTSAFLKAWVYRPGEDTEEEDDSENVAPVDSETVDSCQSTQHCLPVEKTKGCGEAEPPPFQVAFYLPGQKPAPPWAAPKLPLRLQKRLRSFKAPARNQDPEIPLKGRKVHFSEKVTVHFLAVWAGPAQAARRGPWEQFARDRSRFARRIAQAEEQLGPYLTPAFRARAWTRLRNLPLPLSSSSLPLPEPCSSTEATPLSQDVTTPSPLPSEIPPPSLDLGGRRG

As usually defined, the inhibition is the change of the read-out against control, counted positive when it falls. Turning to `Cc1cccc(N2CCN(C(=O)C3CCN(c4ncnc5c4nc4n5CCCCC4)CC3)CC2)c1C`, the inhibition with PEG-3 [1] amounted to 101%; in the test with PEG-3 [2] it was 90.7%.
For the compound `Cc1cc(/C=c2/sc3nc4ccccc4n3c2=O)c(C)n1-c1ccccn1`, the inhibition in the test with PEG-3 [1] came to 84.1%; with PEG-3 [2] it was 84.5%.
Regarding `CC(C)NC(=O)NC(=O)COC(=O)c1c2c(nc3ccccc13)CCC2`, the inhibition in the test with PEG-3 [1] came to 101%; with PEG-3 [2], 93.6%.
For `COC(=O)Cc1[nH]n(-c2nc3ccccc3s2)c(=O)c1C(C)=Nc1ccc(Cl)cc1` the same measures were 88.1% and 94.2%.
For `O=S(=O)(CC(CN1CCCCC1)N1CCCCC1)c1ccccc1` (configuration not stated), in that order: 102% and 102%.
As to `CC1=CC(C)[C@H](/C=N/n2c(=O)[nH]c3c([nH]c4ccc(Br)cc43)c2=O)C(C)C1` (some centres not stated), the inhibition was 12.7% with PEG-3 [1] and 77.5% [run 2, dose range 1, at 12.5 µM] with PEG-3 [2].
As for `c1ccc(-c2cc(-c3nc4ccccc4[nH]3)c3ccccc3n2)cc1`, the figures for the inhibition with PEG-3 [1] and with PEG-3 [2] were 86.8% and 88.6%, respectively.
For `CCCCN(C)CCNC(=O)c1cc(-c2cccnc2)nc2ccc(S(=O)(=O)N3CCC(C)CC3)cc12`, in that order: 100% and 96.1%.
For `COc1ccccc1C1c2ccc3ccccc3c2Oc2ncn(CCCO)c(=N)c21` (configuration not stated) the same measures were 102% and 98.3%.
For `O=C(Nc1ccc(-c2cn3ccsc3n2)cc1)c1ccc(F)c(S(=O)(=O)N2CCOCC2)c1`, in that order: 0.918% and -62.2%.
On to `OC[C@@H]1[C@@H](c2ccc(Cl)cc2)C(c2cccc(Cl)c2)=NN1c1ccccc1`, for which the inhibition with PEG-3 [1] came to 102%; with PEG-3 [2], 101%.
For `COc1cccc(NC(=O)CN(C)C(=O)c2cccnc2Nc2cccc(C(F)(F)F)c2)c1` the same measures were 102% and 102%.
For `CSc1ccc(CN(C)C(=O)C(Cc2ccccc2)NC(=O)c2ccccc2)cc1` (configuration not stated), in that order: 101% and 96.7%.
Take `CCOC(=O)/C(=C\c1ccccc1)C(=O)CCN1CCOCC1`: the inhibition with PEG-3 [1] and with PEG-3 [2] was 102% in each case.
Take `COc1ccc(-c2cc(C(=O)N3CCN(c4ccccc4F)CC3)c3ccccc3n2)c(OC)c1`: the inhibition with PEG-3 [1] was 27.3%; in the test with PEG-3 [2] it was 47.4%.
For `CN(C)CCNc1ccc2nnn3c4ccc(O)cc4c(=O)c1c23`, in that order: 102% and 98%.
As to `C[C@@H](C(=O)Nc1ccc2c(c1)OCCO2)n1c(=O)[nH]c2ccccc2c1=O`, the results for the inhibition in the test with PEG-3 [1] and in the test with PEG-3 [2] were 53.8% and 39.3%, respectively.
Turning to `O=C(NC(c1ccc(F)cc1)c1ccc2ccccc2n1)C1CCN(Cc2cccc(C(F)(F)F)c2)CC1` (configuration not stated), the results for the inhibition with PEG-3 [1] and with PEG-3 [2] were 91.2% and 94.1%, respectively.
For `CC(=O)Nc1cccc(NC(=O)c2cc(-c3cccnc3)nc3ccc(Cl)cc23)c1`, in that order: 87.9% and 97.3%.
For `COc1cc2c(cc1OC)CN(c1nc(-c3cccnc3)nc3ccccc13)CC2`, in that order: 95.5% and 99.1%.
With `CC1CCCCN1C(=O)c1cccc(NC2=C(Cl)C(=O)N(Cc3ccccc3)C2=O)c1` (configuration not stated), the inhibition with PEG-3 [1] and with PEG-3 [2] was 101% in each case.
`CCCCNc1nc(=S)n(-c2ccccc2)c(C)c1C(C)=O`: the inhibition with PEG-3 [1] turned out to be 98%; with PEG-3 [2], 98.8%.
Take `COc1ccc(CC(N)c2csc(NC(=O)Nc3cc(OC)ccc3OC)n2)cc1` (configuration not stated): the results for the inhibition with PEG-3 [1] and with PEG-3 [2] were 94.3% and 98.7%, respectively.
`CCOC(=O)C1=C(COCCN)NC(C)=C(C(=O)OC)C1c1ccccc1Cl` (configuration not stated): the inhibition with PEG-3 [1] is 98.7%; with PEG-3 [2], 100%.
For `Cc1c(C#N)c(N)nc2c3c(sc12)NC(=O)CC3c1ccc(Cl)cc1` (configuration not stated), in that order: 98.7% and 100%.
For `CCn1c2ccccc2c2cc(NC(=O)C(C)OC(=O)c3ccc(NC(=O)CC#N)cc3)ccc21` (configuration not stated), in that order: 97.5% and 83.1%.
For `COc1cccc(NC(=O)CN(C)C(=O)c2cc(-c3ccc(F)cc3)nc3ccccc23)c1`, in that order: 102% and 99.1%.
With `c1ccc(C[C@H]2CNCCN2CCCCC2CCCCC2)cc1`, the inhibition amounted to 102% with PEG-3 [1] and 101% with PEG-3 [2].
For `CCN(CC)CCSc1nnc2c3cc(C)ccc3n(Cc3ccccc3)c2n1`, in that order: 102% and 99.8%.
Consider `COc1ccc(C(O)(CCC(C)C)C(CN2CCOCC2)c2ccccc2)cc1` (configuration not stated), for which the inhibition with PEG-3 [1] amounted to 96.5%; with PEG-3 [2], 101%.
For `Cc1ccccc1NC(=O)Nc1nc(C(N)C2CCCCC2)cs1` (configuration not stated), in that order: 98.9% and 99.7%.
As for `CN(C)S(=O)(=O)c1cccc(NC(=O)CSc2cccc3cccnc23)c1`, the results for the inhibition in the test with PEG-3 [1] and in the test with PEG-3 [2] were 99.3% and 101%, respectively.
For `CN(C)C(=O)c1cccc(-c2cnc3c(NC=O)cc(-c4cccc(C(F)(F)F)c4)cn23)c1` the same measures were 89.1% and 93.6%.
Consider `CC(=O)c1c(NCCc2ccccc2)nc(=S)n(-c2ccccc2)c1C`, for which the inhibition amounted to 99.6% in the test with PEG-3 [1] and 99% with PEG-3 [2].
For `CC(=O)c1ccc(Nc2nc(C(N)Cc3ccc(Cl)cc3)cs2)cc1` (configuration not stated) the same measures were 99.5% and 98.2%.
For `COc1ccccc1N1CCN(C(=O)c2sc3ncnc(N4CCN(c5ccccn5)CC4)c3c2C)CC1` the same measures were 88.3% and 93.5%.
For `Cc1cc(C)c2sc(N(CCCN(C)C)C(=O)c3ccc(S(=O)(=O)N(C)Cc4ccccc4)cc3)nc2c1`, in that order: 98.7% and 101%.
For `Cn1nnnc1Sc1ncnc2scc(-c3ccc4c(c3)OCO4)c12`, the inhibition with PEG-3 [1] turned out to be 102%; with PEG-3 [2], 97.4%.
For `COc1ccc(C)cc1Nc1n[n+](-c2ccccc2)c(-c2ccc(N(C)C)cc2)s1` the same measures were 97.2% and 100%.
`CC1=C(CC[C@@H](C)CO)OC2CC3C4CCC5CC(O)CCC5(C)C4CC(=O)C3(C)C12` (some centres not stated): the inhibition was determined as 88.8% in the test with PEG-3 [1] and 83.2% with PEG-3 [2].
With `CCCc1nc(SCC(=O)N2CCCc3ccccc32)c2c(=O)n(C)c(=O)n(C)c2n1`, the inhibition with PEG-3 [1] turned out to be 99.2%; with PEG-3 [2], 96.2%.
